Assay results reported in ChEMBL document CHEMBL3988442, “University of Dundee, Small-Polar-MMV Screening Library” (2021).

Each compound was assayed against AMP-activated protein kinase, AMPK (Homo sapiens) (UniProt P54646+O43741+P54619+Q9UGJ0+Q9Y478+Q13131+Q9UGI9) (assay: AMP-dependent Kinase enzyme assay. An in vitro enzyme assay that detects ADP turnover that is directly proportional to AMPK activity. This uses naive AMPK that is activated during the assay with MK-8722). Conditions: 30 µM.
Type: functional
Parameters: scale not given: direction of the effect not stated beside the values

Going from `CC(C)Cn1ncc(C(=O)O)c1C1CC1` to `COC(=O)c1ccoc1CN(C1CC1)C1CCS(=O)(=O)C1` (stereo not given), the Percent Effect rises from 5.05% to 7.17%.

Going from `Cc1ccc(F)c2c1CCCN2CC(=O)NC1CCS(=O)(=O)C1` (stereo not given) to `CCc1ccc(C(=O)NC2CCN(c3ccn(C)n3)C2)o1` (stereo not given), the Percent Effect falls from 3.51% to 1.78%.

Going from `CC(OCC1CC1)C(=O)Nc1cccc(C(=O)Nc2ccncc2)c1` (stereo not given) to `COC(=O)c1ccc(C(=O)NCc2ccco2)nc1`, the Percent Effect falls from 17.8% to -1.39%.

Compared with `CCNC(=O)[C@@H]1C[C@H](N)CN1c1cc(C(F)(F)F)nc(N(C)C)n1`, `CCC[C@@H]1CN(Cc2cnc3c(S(C)(=O)=O)cnn3c2)C[C@H]1N(C)C` is higher in Percent Effect: -12% for the first, -10.1% for the second.

Compared with `CN(C)S(=O)(=O)c1ccc(=O)n(CC2CCCCO2)c1` (stereo not given), `O=C(O)CN(Cc1ccsc1)CC1CCCO1` (stereo not given) is higher in Percent Effect: 8.37% for the first, 10.1% for the second.

Going from `CC1(C)Cc2nc(C(C)(C)C)ncc2C(NC(=O)Cc2nnn[nH]2)C1` (stereo not given) to `O=C(NCc1ccc(OCC2CC2)nc1)C1COc2ccccc2O1` (stereo not given), the Percent Effect rises from -20.8% to -1.03%.

Compared with `CCCC1c2ccccc2CCN1CCS(C)(=O)=O` (stereo not given), `C[C@@H]1CN(Cc2cn(C)nc2-c2ccccc2F)C[C@H](C)O1` is higher in Percent Effect: -0.239% for the first, 19.5% for the second.

Compared with `O=C1CSCN1Cc1nc(-c2ccc(N3CCCCC3)cc2)no1`, `COc1ccc(CCN2CCCC(n3cncn3)C2)cc1` (stereo not given) is lower in Percent Effect: 2.39% for the first, 0.286% for the second.

Compared with `CC(C)N(Cc1ccccn1)C(=O)CCOc1cccc(F)c1`, `Cc1cnn(C2CN(CCCOc3ccc(C#N)cc3)C2)c1` is higher in Percent Effect: -0.803% for the first, -0.666% for the second.

Compared with `CCOC(=O)C1(O)CCN(C(=O)Nc2cccc(CC)c2)CC1`, `NCC1Cc2cccc(-c3ccc(O)c(F)c3)c2O1` (stereo not given) is higher in Percent Effect: -6.62% for the first, 89.9% for the second.
